The whole screen tested about 400,000 compounds, of which about 2,100 (0.53%) were called active. Roughly 14% stayed inconclusive and do not appear here. How the calls were made is not given here. For the sample, actives were picked, then their nearest neighbours and some compounds at random.
Molecular target: Ataxin-2 (Homo sapiens) (UniProt Q99700)
Assay: qHTS for Inhibitors of ATXN expression.
Type: functional

Chain of Ataxin-2 (Homo sapiens) (Q99700 whole entry): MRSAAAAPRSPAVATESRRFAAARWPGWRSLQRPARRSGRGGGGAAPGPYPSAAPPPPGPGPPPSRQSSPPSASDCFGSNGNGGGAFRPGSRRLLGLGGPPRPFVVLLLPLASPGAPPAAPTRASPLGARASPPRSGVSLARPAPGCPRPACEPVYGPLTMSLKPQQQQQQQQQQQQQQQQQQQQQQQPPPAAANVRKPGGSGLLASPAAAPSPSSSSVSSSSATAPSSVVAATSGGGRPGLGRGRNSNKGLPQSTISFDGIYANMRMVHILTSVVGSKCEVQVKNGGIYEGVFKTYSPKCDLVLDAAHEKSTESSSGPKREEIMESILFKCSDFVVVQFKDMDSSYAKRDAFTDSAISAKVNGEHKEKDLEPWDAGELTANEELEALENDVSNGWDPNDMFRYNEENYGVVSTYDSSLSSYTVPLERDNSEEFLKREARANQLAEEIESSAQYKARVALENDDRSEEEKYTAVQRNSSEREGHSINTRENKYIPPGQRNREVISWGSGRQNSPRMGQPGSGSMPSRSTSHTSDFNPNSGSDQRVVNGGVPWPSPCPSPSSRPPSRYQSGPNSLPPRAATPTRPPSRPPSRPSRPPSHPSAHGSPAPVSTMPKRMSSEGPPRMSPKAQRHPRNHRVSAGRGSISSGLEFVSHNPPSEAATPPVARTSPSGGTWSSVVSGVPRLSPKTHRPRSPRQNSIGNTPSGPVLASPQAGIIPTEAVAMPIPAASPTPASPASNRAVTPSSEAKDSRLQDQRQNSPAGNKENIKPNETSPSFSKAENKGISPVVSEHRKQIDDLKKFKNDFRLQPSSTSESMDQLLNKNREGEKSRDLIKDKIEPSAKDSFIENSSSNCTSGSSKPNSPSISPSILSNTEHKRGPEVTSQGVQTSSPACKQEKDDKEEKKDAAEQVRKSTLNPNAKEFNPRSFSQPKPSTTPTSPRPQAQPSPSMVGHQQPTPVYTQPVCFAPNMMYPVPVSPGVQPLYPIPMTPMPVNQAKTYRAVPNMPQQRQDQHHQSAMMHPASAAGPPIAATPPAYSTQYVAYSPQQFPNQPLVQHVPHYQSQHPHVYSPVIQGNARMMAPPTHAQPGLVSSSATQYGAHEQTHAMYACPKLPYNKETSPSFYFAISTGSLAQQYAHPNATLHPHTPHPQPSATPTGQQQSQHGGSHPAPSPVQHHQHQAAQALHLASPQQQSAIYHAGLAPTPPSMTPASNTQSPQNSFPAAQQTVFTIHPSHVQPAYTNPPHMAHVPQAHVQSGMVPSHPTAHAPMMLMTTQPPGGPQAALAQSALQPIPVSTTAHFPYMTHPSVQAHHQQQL

| Structure (SMILES) | Potency |
| --- | --- |
| C=C1CC(COc2ccc3c(C)c(Cl)c(=O)oc3c2)(c2ccccc2)OC1=O (stereo unspecified) | 9.47 µM (active) |
| N#CC(Sc1ccccn1)c1ccc(Cl)cc1 (stereo unspecified) | inactive |
| CC1CCc2sc(C(=O)OCC(=O)NC(C)C)cc2C1 (stereo unspecified) | inactive |
| CCc1cc(S)n2c(nc3ccccc32)c1C#N | inactive |
| CC(=O)c1ccc(-c2ccc(C(=O)N(C)Cc3nc(O)c4ccccc4n3)o2)cc1 | inactive |
| CC(=O)c1sc(Nc2nc3cc4c(cc3s2)OCO4)nc1C | inactive |
| COc1ccc(-n2sc3ccccc3c2=O)cc1 | 22.4 µM (active) |
| C[C@H]1CN([C@@H](C)CO)C(=O)Cc2cc(NC(=O)C3CC3)ccc2O[C@H]1CN(C)Cc1ccc(Oc2ccccc2)cc1 | 25.1 µM (active) |
| CCCSc1nc2c(c(=O)[nH]c(=O)n2C)n1Cc1ccccc1 | inactive |
| CN1CCN(C(=O)CN(C2CCCCC2)S(=O)(=O)c2ccccc2)CC1 | inactive |
| CC/C(=N\Nc1ccc([N+](=O)[O-])cc1[N+](=O)[O-])c1ccc(O)cc1 | 8.91 µM (active) |
| COc1ccc(NS(=O)(=O)c2cc3c(cc2C)N(C)CCO3)c(OC)c1 | inactive |
| CC(=O)c1c(C)[nH]c(C(=O)Nc2ccc(N3CCCCCC3)cc2)c1C | inactive |
| COc1cccc(CNn2cnnc2)c1O | inactive |
| Cc1ccc(NC(=O)C(Nc2cccc(C)c2)c2ccccc2)cc1 (stereo unspecified) | inactive |
| COc1ccc(/C=C2/CCCC(CN(C)C)C2=O)cc1 (stereo unspecified) | 13.4 µM (active) |
| CC1CCc2cc(F)ccc2N1C(=O)CCl (stereo unspecified) | 29.9 µM (active) |
| COc1ccccc1N1CCN(C2CCCN(C(=O)c3csc(C)n3)C2)CC1 (stereo unspecified) | inactive |
| Cc1ccc(/C=N/NC(=O)c2cc3c(s2)CCCC3)o1 | inactive |
| COC(=O)[C@]12CCCCC=C1N(Cc1ccc(Cl)cc1Cl)C(=O)[C@H](CC(=O)N1CCN(C(=O)C3CC3)CC1)C2 | 35.5 µM (active) |
| Cc1ccc2nc3c(cc(C(=O)NCC4CCCO4)c(=N)n3C(C)C)c(=O)n2c1 (stereo unspecified) | inactive |
| Clc1ccc(-c2nc(N3CCOCC3)nc3ccccc23)cc1 | inactive |
| CCCCNC(=O)CN1C(=O)c2cccc(N)c2C1=O | inactive |
| Cc1cnc2c(c1)C(=O)c1ccccc1-2 | inactive |
| Cc1cc2c(cc1C)NC(CC(=O)Nc1ccccc1)C(=O)N2 (stereo unspecified) | inactive |
| CCC(=O)Oc1c(C(=O)CC)cc2c(C)cc(=O)oc2c1C | inactive |

Source: ChEMBL document CHEMBL1201862, “PubChem BioAssay data set” (2004)
